Screening data deposited in PubChem BioAssay by National Center for Advancing Translational Sciences (NCATS).
KB-V1 MDR tox: qHTS assay for MDR1-selective chemotherapeutics: Primary screen using the drug-selected MDR subline cells KB-V1 | Potency, µM (doses to about 46.1 µM), usual class: cytotoxic | KB-V1 MDR cells viability, CellTiter-Glo, 72 h | 400,000 tested, 3.4% active | AID 1347076, 2019; also: potency is read from the fitted curve at half-maximal effect; % is scaled to controls: 0 for no effect and ±100 for the full control effect; nearly all actives have a fitted effect of over 60% in size
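In this primary screen, KB-V1 cells overexpressing P-gp are incubated with library compounds (lowest to highest concentration) for 72 h at 37 degrees C before a luminescent ATP viability read.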
SW480 rereplic: A quantitative high throughput screen for small molecules that induce DNA re-replication in SW480 colon adenocarcinoma cells; SW480 DNA re-replication, Hoechst DNA content imaging, 48 h; Potency, µM (doses to about 46.1 µM), inactives show at the top dose re-replication activation, most hits filed as activators; 340,000 tested, 1.8% active; also: potency is read from the fitted curve at half-maximal effect; % of control where 0% means no effect; nearly all actives have a fitted effect of over 55% in size
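First, 250 cells per well were seeded. Next, compound or vehicle (23 nL) was pinned in, plates sat 48 hr at 37 C. Finally Hoechst was added for 40 min before fluorescence scanning.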
MCF10A rereplic: A quantitative high throughput screen for small molecules that induce DNA re-replication in MCF 10a normal breast cells. MCF 10A DNA re-replication, Hoechst nuclear intensity, 48 h. Potency, µM (series often up to 46.1 µM), inactives show at the highest dose activity, positive = re-replication, usual class: activators. 350,000 tested, 2.9% active; also: potency is read from the fitted curve at half-maximal effect; % of control where 0% means no effect; nearly all actives have a fitted effect of over 50% in size
IL1B secr inh: qHTS for Inhibitors of Inflammasome Signaling: IL-1-beta AlphaLISA Primary Screen; THP-1 LPS/ATP IL-1B secretion, AlphaLISA, 16 h; active compounds read low; activity change, % at 57.5 µM; 360,000 tested, 4.7% active; in the data active = activity change below about -50%; inconclusive = mostly about -30% to -49%; also: % is scaled to controls: 0 for no effect and ±100 for the full control effect
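THP-1 cells pretreated 1 hr with compounds (up to 57.5 uM final), then stimulated with LPS (250 ng/mL final) plus ATP (1.25 mM final); secreted IL-1B measured by AlphaLISA after 16 hr, decreased signal indicating inhibition.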
KB-3-1 tox: qHTS assay for MDR1-selective chemotherapeutics: Primary screen using the parental adenocarcinoma cell KB-3-1. KB-3-1 viability, CellTiter-Glo ATP luminescence, 72 h. Potency, µM (series often up to 46.1 µM), usual class: cytotoxic. 400,000 tested, 1.4% active; also: potency is read from the fitted curve at half-maximal effect; % is scaled to controls: 0 for no effect and ±100 for the full control effect; nearly all actives have a fitted effect of over 60% in size
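72 h, 37 °C compound treatment of KB-3-1 parental cells; CellTiter-Glo added, 10 min, luminescence read. Data corrected against DMSO-only plates and normalized before curve fitting.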
Numbers without * were called inactive; i = inactive; ? = inconclusive; · = not tested or not shown; ! = not confirmed by another sample. An excerpt weighted towards active compounds, which were near 9.9% of everything screened. Unless noted, calls follow the shape of the dose curve; as a rule, active = well fitted curve in the direction sought with a large enough effect; inconclusive = small, poorly fitted or top-dose-only effect, or another doubt; inactive = no such curve, though single readings can be large; an effect the other way counts as inactive or inconclusive.

SMILES | KB-V1 MDR tox | SW480 rereplic | MCF10A rereplic | IL1B secr inh | KB-3-1 tox
CN(C)c1ccc(/C=C/C(=O)c2ccc3c(c2)OCO3)cc1 | ? | ? | ? | -92* | ?
O=C1CC[C@@H](C(=O)O)N1 | i | 11% | -7% | 1 | i
COC(=O)c1cc(NC(=O)c2c(Cl)cnn2C)cc(C(=O)OC)c1 | 15µM* | -3% | 10% | -4 | i
COc1ccc(CN2CCN(C(c3ccc(F)cc3)c3ccc(F)cc3)CC2)c(OC)c1OC | 18µM* | 17% | 21µM* | -24 | ?
CC(C)C[C@H](CO)N(Cc1ccccc1)S(=O)(=O)N(Cc1ccccc1)[C@@H](CO)CC(C)C | 21µM*! | 18% | ? | -87* | ?
Cc1cc(C)c(NC(=O)CN2C(=O)NC3(CCCCC3)C2=O)c(Cl)c1 | i | -4% | 2% | ? | i
Brc1cccc(-c2nn(-c3ccccc3)c3c2cnc2cc4c(cc23)OCO4)c1 | i | · | · | · | i
Cc1ccc(N2CCN(CCCCN3C(=O)C4CCCN4C3=O)CC2)cc1 (stereo unspecified) | i | -3% | -1% | 18 | i
NC(=O)c1ccsc1NC(=O)c1ccc([N+](=O)[O-])o1 | ? | ? | 3.7µM* | -68* | ?
Cc1ccc(C(=O)/C=C/c2ccccc2[N+](=O)[O-])cc1 | i | ? | 16µM* | -57* | i
O=C(c1ccc(S(=O)(=O)Nc2cccc(C(F)(F)F)c2)cc1)N1CCN(c2ccccc2O)CC1 | 21µM* | 1% | ? | ? | ?
O=C(/C=C/N1CCOCC1)c1ccc(-c2ccccc2)cc1 | ? | 15µM* | 9% | -1 | i
COc1ccc(NC(=O)c2sc3nc(-c4cccnc4)ccc3c2N)cc1OC | i | ? | 15µM* | -14 | i
Cc1cccc(/N=C/c2sc3ccccc3c2O)n1 | i | -3% | -4% | -2 | i
O=C(N/N=C/c1ccccc1Cl)c1ccncc1 | i | 4% | ? | -10 | i
C=CCn1c(=O)n2ncnc2c2c3c(sc21)CCCC3 | 15µM* | -10% | -1% | 0 | i
COc1ccc(C(=O)NCCN2CCOCC2)cc1S(=O)(=O)Nc1ccc(C)cc1 | i | ? | -1% | 24 | i
N=C(c1cccc([N+](=O)[O-])c1)N1CCCCCC1 | ? | -4% | -2% | 2 | i
COc1ccc(S(=O)(=O)N2CCN(C/C=C/c3ccccc3)CC2)cc1F | i | -3% | 2% | -65* | i
Cc1cc(-c2ccccc2)nc(N2CCN(c3ccccn3)CC2)n1 | i | 3% | 1% | 32 | i
Cc1ccc(NC(=O)CC2Nc3ccccc3NC2=O)cc1Cl (stereo unspecified) | i | 16µM* | 2.6µM* | -2 | ?
COc1cc2nc(N3CCCN(C)CC3)nc(Nc3ccncc3)c2cc1OC | i | · | · | · | 13µM*
Cc1ccc(-n2nc3c(N4CCC(C(=O)N5CCCCC5)CC4)nnc(C)c3c2C)cc1 | i | · | · | · | i
COc1ccccc1CCNC(=O)CCc1c(C)c2cc3c(C)coc3cc2oc1=O | i | · | · | · | i
CSc1ccc(CCNC(=O)c2sc3ncccc3c2-n2cccc2)cc1 | i | · | · | · | i
SMILES | KB-V1 MDR tox | SW480 rereplic | MCF10A rereplic | IL1B secr inh | KB-3-1 tox
C=CCN1C(=O)C(Cc2cccc(C)c2)SC1=Nc1ccc(C(=O)O)cc1 (stereo unspecified) | i | 0% | -1% | 12 | i
CCc1ccc(NC(=O)c2sc3nc(C)nc(N4CCN(c5ccccn5)CC4)c3c2C)cc1 | ? | 17% | ? | -14 | i
COc1ccc(/C=C/C(=O)OCC(=O)N2c3ccccc3CC2C)cc1OC (stereo unspecified) | i | · | · | 6 | i
COc1ccc(C(=O)N2CCN(C(=O)c3cc(OC)c(OC)c(OC)c3)CC2)cc1 | i | -6% | 8% | 0 | i
COC(=O)CNC(=O)N1CCN(S(=O)(=O)c2ccc3c(ccn3C)c2)CC1 | i | · | · | · | i
COc1cc(S(=O)(=O)N2CCCC3(CCCCC3)C2)ccc1-n1cnnn1 | 21µM* | -4% | -4% | 2 | i
Cc1ccc2nc(CO)[nH]c2c1 | i | · | · | · | ?
Cc1cc(-n2c(C)cc(C(=O)CCl)c2C)no1 | ? | ? | 3.3µM* | -102* | ?
CCOC(=O)N1CCN(C(=O)Cc2ccc(Cl)cc2)CC1 | i | -4% | -5% | 3 | i
COc1ccc(-c2nc(CNC(=O)NC3CCCCC3)c(C)o2)c(OC)c1 | i | · | · | · | i
CC(=O)c1ccccc1C(=O)N1CCCC(CCC(=O)N2CCN(c3ccccn3)CC2)C1 (stereo unspecified) | i | -6% | 13% | i | i
NC(=S)N/N=C/c1ccc(-c2cc(Cl)ccc2Cl)o1 | 7.3µM* | -3% | 0% | 52 | i
CN(C)c1ccc(/C=C\C=C/c2ccnc3ccccc23)cc1 | i | · | · | · | 0.92µM*
CN1CCN(C(=O)c2ccc(CSc3ccc(Cl)cc3)cc2)CC1 | 7.3µM* | 15% | 1% | -62* | ?
COc1ccccc1NC(=O)CSc1nnc(CNC(=O)c2cccs2)o1 | ? | -19% | 0% | -77* | i
O=C(CCl)NC(=O)NC12CC3CC(CC(C3)C1)C2 | i | · | ? | -69* | i
CN(C(=O)OC(C)(C)C)c1ccc(-c2nc3ccccc3s2)cc1 | i | 15% | 17% | · | ?
COc1ccc(CNC(=O)COC(=O)CC2CC3CCC2C3)cc1OC (stereo unspecified) | i | 2% | 1% | 7 | i
Clc1cccc(-c2ccc(-c3nc4ccccn4c3NCc3ccccc3)cc2)c1 | i | ? | 16µM* | ? | i
CC1(C)C(=O)Nc2ccccc2N1C(=O)COC(=O)CNS(=O)(=O)c1ccc(Br)cc1Cl | i | 2% | -6% | 6 | i
COc1ccccc1CNC(=O)[C@H](C)N1C(=O)N2CCc3c([nH]c4ccccc34)[C@@]2(C)C1=O | i | 6% | -7% | -4 | ?
Nc1c(C(=O)Nc2cccc(Cl)c2Cl)sc2nc(-c3cccnc3)ccc12 | i | 9.2µM* | 5.2µM* | 0 | i
CCCCCCOC(=O)c1ccccc1NC(=O)/C=C/C(=O)O | i | 12% | ? | -100* | i
